# Laboratory results as given in PubChem BioAssay (NCATS).
# Results filed as inconclusive are left out. Entries that show only a call come without a potency. Activity calls are given as the source filed them. Unless noted, calls follow the shape of the dose curve; as a rule, active = well fitted curve in the direction sought with a large enough effect; inconclusive = small, poorly fitted or top-dose-only effect, or another doubt; inactive = no such curve, though single readings can be large; an effect the other way counts as inactive or inconclusive.
# Tests used:
# [1] = qHTS assay for measurement of the activity of small molecule inhibitors on Zika virus induced Caspase-3 activity in human iPSC derived neural progenitor cells (hNPCs) (AID 1224857); also: nearly all actives have a fitted effect of over 65% in size
# Summary of the method: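 Cells were plated at 350 per well and grown 16 to 20 hours. Compound pretreatment lasted one hour, after which ZIKV (2 FFU/cell) was added for 6 hours. Percent inhibition was normalized between uninfected and infected controls.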
# [2] = qHTS assay for measurement of the activity of small molecule inhibitors on Zika virus induced Caspase-3 activity in human astrocytoma cells (AID 1224859)
# Summary of the method: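 Percent inhibition of virus-induced caspase-3/7 signal is calculated against uninfected and ZIKV-infected control cells. Cells are SNB-19, infected at 2 FFU/cell for 6 h after 1 h compound exposure.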
# [3] = qHTS profiling of the MIPE4 collection as inhibitors of Plasmodium falciparum (DD2) proliferation (AID 743345; call rule not given here); conditions: P. falciparum Dd2 in erythrocytes, SYBR Green DNA, 72 h; at 28.5 µM (top of the series)
# Summary of the method: (§1)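 Parasite DNA was quantified by SYBR Green I fluorescence (ex 485, em 535 nm) after overnight lysis in saponin/Triton buffer at room temperature. Cultures at 0.3% parasitemia and 2.5% hematocrit were first exposed to compound for 72 h at 37 C; signals were normalised to artemisinin (0.29 uM) and vehicle wells.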
# [4] = qHTS profiling of the MIPE4 collection as inhibitors of Plasmodium falciparum (HB3) proliferation (AID 743347; call rule not given here); conditions: P. falciparum HB3 in erythrocytes, SYBR Green DNA, 72 h; at 28.5 µM (top of the series)
# Text: Plasmodium falciparum is a virulent malarial parasite that kills 1-2 million people worldwide each year. Transmitted by mosquitoes, the sporozoite form of the parasite enters the blood stream to infect hepatocytes, where they become merozoites that infect red blood cells (erythrocytes). Within erythrocytes, merozoites begin a […] cycle of growth and division, after which the parasite is released to infect new red blood cells. Gametocytes, which form within erythrocytes as well, circulate in the bloodstream and are ingested by the mosquito, thereby completing the life cycle. To profile malarial isolates for differential chemical responses and to identify inhibitors of malarial growth, an assay that measures P. falciparum growth and replication within erythrocytes was employed. […] Because mature erythrocytes lack DNA, only Plasmodium-derived DNA is detected.
# The SYBR Green viability assay was adapted from a method described previously (Plouffe et al., 2008). […] The following morning, fluorescence intensity at 485(14) nm excitation and 535(25) nm emission wavelengths was measured on an EnVision (Perkin Elmer) plate reader. Plate reads were normalized relative to the control inhibitor (0.29 uM artemisinin) and vehicle (DMSO) wells present on each plate and then corrected by an algorithm using vehicle-only control plates at the beginning and end of the compound plate stack.
# [5] = qHTS profiling of the MIPE4 collection as inhibitors of Plasmodium falciparum (3D7) proliferation (AID 743344; call rule not given here); conditions: P. falciparum 3D7 in erythrocytes, SYBR Green DNA fluorescence, 72 h; at 28.5 µM (top of the series)
# Summary of the method: as §1
# [6] = qHTS profiling of the MIPE4 collection as inhibitors of Plasmodium falciparum (DD2) proliferation (Rep 2) (AID 743346; call rule not given here); conditions: P. falciparum Dd2 in erythrocytes, SYBR Green DNA, 72 h; at 28.5 µM (top of the series)
# Summary of the method: as §1
# [7] = qHTS profiling for inhibitors of Plasmodium falciparum (HB3) proliferation (AID 743324); conditions: Plasmodium falciparum HB3 blood-stage proliferation; at 28.7 µM (top of the series)
# Summary of the method: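 SYBR Green fluorescence (485 ex/535 em) of lysed cultures, incubated overnight at room temperature in the dark, quantifies parasite DNA. Infected erythrocytes at 0.3% parasitemia and 2.5% hematocrit were exposed 72 h; values normalized to DMSO and 0.29 uM artemisinin controls.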
# [8] = qHTS assay to identify small molecule inhibitors of chordoma cells - UCH-1 (AID 1259355); also: nearly all actives have a fitted effect of over 55% in size
# Summary of the method: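 A 48hr growth-inhibition format: each drug tested at 15 concentrations together with added auranofin, camptothecin, doxorubicin, rubitecan and topotecan, with cell viability quantified as CellTiter-Glo luminescence.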
# [9] = qHTS assay to identify small molecule inhibitors of chordoma cells - UCH-2 (AID 1259356)
smiles,measurement,setting,value
C[N+]1(C)CCN(c2ccccc2)CC1,Potency,[1],inactive
same,outcome,[2],inactive
NC(=O)COc1c(F)cc(SCCNS(=O)(=O)c2ccccc2)cc1F,Potency,[1],inactive
same,outcome,[2],inactive
C#CCN[C@H](C)Cc1ccccc1,Potency,[1],inactive
same,outcome,[2],inactive
C=CCN1C[C@@H](C)N([C@H](c2ccc(C(=O)N(CC)CC)cc2)c2cccc(OC)c2)C[C@@H]1C,Potency,[1],inactive
same,outcome,[2],inactive
C[N+]1(C)[C@@H]2CC(OC(=O)[C@H](CO)c3ccccc3)C[C@H]1[C@H]1O[C@@H]12 (some centres undefined),"parasite growth remaining, % of DMSO control (lower = more inhibition)",[3],91.7%
same,"growth, % of control",[4],86.8%
same,Potency,[1],inactive
Cc1cc([C@@H]2CCCN2C)on1,Potency,[1],inactive
same,outcome,[2],inactive
Oc1ccc2c3c1O[C@H]1c4oc5ccccc5c4C[C@@]4(O)C(C2)N(CC2CC2)CCC314 (some centres undefined),Potency,[1],inactive
same,outcome,[2],inactive
OCc1cnc[nH]1,Potency,[1],inactive
same,outcome,[2],inactive
Cc1sc2ccccc2c1CC1=NCCN1,Potency,[1],inactive
same,outcome,[2],inactive
CN1C2CCC1CC(OC(c1ccccc1)c1ccccc1N)C2 (centres undefined),Potency,[1],inactive
same,outcome,[2],inactive
CC(N)[C@H](O)c1ccc(O)c(O)c1 (some centres undefined),Potency,[1],inactive
same,outcome,[2],inactive
CN1CCc2cccc(Cl)c2CC1,Potency,[1],inactive
same,outcome,[2],inactive
COc1ccc(OC)c(C(O)C(C)N)c1 (centres undefined),Potency,[1],inactive
same,outcome,[2],inactive
C[N+]1(C)CCOC(O)(c2ccc(-c3ccc(C4(O)C[N+](C)(C)CCO4)cc3)cc2)C1 (centres undefined),Potency,[1],inactive
same,outcome,[2],inactive
CCCn1c(=O)c2[nH]c(C3CCCC3)nc2n(CCCOC(=O)c2ccc(S(=O)(=O)F)cc2)c1=O,Potency,[1],inactive
same,outcome,[2],inactive
Oc1ccc2c3c1O[C@H]1c4[nH]c5ccccc5c4C[C@@]4(O)C(C2)N(CC2CC2)CCC314 (some centres undefined),"parasite growth, % of DMSO control",[5],5.78%
same,"parasite growth remaining, % of DMSO control (lower = more inhibition)",[3],28.3%
same,"parasite growth, % of control (lower = inhibition)",[6],12.6%
same,"growth, % of control",[4],5.24%
same,Potency,[1],inactive
same,outcome,[2],inactive
CC12NC(Cc3ccccc31)c1ccccc12 (centres undefined),Potency,[1],inactive
same,outcome,[2],inactive
C[N+]1(C)CCc2cc3c(cc2[C@H]1[C@@H]1OC(=O)c2c1ccc1c2OCO1)OCO3,Potency,[1],inactive
same,outcome,[2],inactive
CCn1cnc2c(Nc3cccc(Cl)c3)nc(N[C@@H]3CCCC[C@@H]3N)nc21,Potency,[1],inactive
same,outcome,[2],inactive
Cc1c2ccncc2c(C)c2c1[nH]c1ccccc12,Potency,[1],inactive
same,outcome,[2],inactive
C[C@H](N)Cc1cccc(C(F)(F)F)c1,Potency,[1],inactive
same,outcome,[2],inactive
CCCN(CCC)C1CCc2cccc(O)c2C1 (centres undefined),Potency,[1],inactive
same,outcome,[2],inactive
CC(C)(C)c1cc(C=C(C#N)C#N)cc(C(C)(C)C)c1O,Potency,[1],inactive
same,outcome,[2],inactive
CCCN1CCC[C@@H](c2cccc(O)c2)C1,Potency,[1],inactive
same,outcome,[2],inactive
NC(Cc1cc(O)c(O)cc1O)C(=O)O (centres undefined),Potency,[1],inactive
same,outcome,[2],inactive
NC(=O)CI,Potency,[1],inactive
same,outcome,[2],inactive
COc1ccc2c(c1O)-c1cccc3c1[C@@H](C2)N(C)CC3,Potency,[1],inactive
same,outcome,[2],inactive
O=C1CC[C@@]2(O)C3Cc4ccc(O)c5c4C2(CCN3CC2CC2)[C@H]1O5 (some centres undefined),Potency,[1],inactive
same,outcome,[2],inactive
CCCN(CCC)[C@H]1CCc2c(F)ccc(O)c2C1,Potency,[1],inactive
same,outcome,[2],inactive
CC(=O)c1c(O)c(C)c(O)c(Cc2c(O)c3c(c(C(=O)/C=C/c4ccccc4)c2O)OC(C)(C)C=C3)c1O,"remaining proliferation (% of control), lower = more inhibition",[7],-2.57%
same,Potency,[1],inactive
same,outcome,[2],inactive
C[C@@H]1O[C@@H](O[C@H]2C[C@@H](O)[C@]3(CO)[C@@H]4C(CC[C@]3(O)C2)[C@@]2(O)CC[C@H]([C@@H]3COC(=O)C3)[C@@]2(C)C[C@H]4O)[C@H](O)[C@H](O)[C@H]1O (some centres undefined),Potency,[1],inactive
same,outcome,[2],inactive
NC(N)=NOCC[C@H](N)C(=O)O,Potency,[1],inactive
same,outcome,[2],inactive
NCCCP(=O)(O)O,Potency,[1],inactive
same,outcome,[2],inactive
C[N+]1(C)C2CCC1CC(OC(=O)c1c[nH]c3ccccc13)C2 (centres undefined),Potency,[1],inactive
same,outcome,[2],inactive
Nc1ccc(CCN2CCN(c3cccc(C(F)(F)F)c3)CC2)cc1,Potency,[1],inactive
same,outcome,[2],inactive
C[N+](C)(C)CC#CCN1CCCC1=O,Potency,[1],inactive
same,outcome,[2],inactive
Clc1ccc(N2CC3CCC(C2)N3)nn1,Potency,[1],inactive
same,outcome,[2],inactive
NC(Cc1ccc(N(CCCl)CCCl)cc1)C(=O)O (centres undefined),"remaining proliferation (% of control), lower = more inhibition",[7],9.39%
CCC1(C)CC(=O)NC(=O)C1,Potency,[8],inactive
same,Potency,[9],inactive
O=c1c2ccccc2[se]n1-c1ccccc1,Potency,[8],inactive
same,Potency,[9],inactive
CCNC(C)Cc1cccc(C(F)(F)F)c1 (centres undefined),Potency,[8],inactive
same,Potency,[9],inactive
O=C(NC(=O)c1c(F)cccc1F)Nc1ccc(Cl)c(Oc2ncc(C(F)(F)F)cc2Cl)c1,Potency,[8],inactive
same,Potency,[9],inactive
C[C@]12CC[C@H](OS(=O)(=O)O)CC1=CC[C@@H]1[C@@H]2CC[C@]2(C)C(=O)CC[C@@H]12,Potency,[8],inactive
same,Potency,[9],inactive
NCC(O)c1cccc(O)c1 (centres undefined),Potency,[8],inactive
same,Potency,[9],inactive
CC1(C)S[C@@H]2[C@H](N)C(=O)N2[C@H]1C(=O)O,Potency,[8],inactive
same,Potency,[9],inactive
S=C=S,Potency,[8],inactive
same,Potency,[9],inactive
O[C@H]1[C@H]2[C@H](O)CCCN2C[C@H]1O,Potency,[8],inactive
same,Potency,[9],inactive
